Screens (PubChem)
BL2 CD40 inh: CD40 pathway inhibition in BL2 cells | BL2 NF-kB luciferase reporter, CD40L-induced, 4 h | inhibition, % at 10 µM | actives 0.94% (n = 83,000);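 active = mean inhibition of at least 50% with a set share of replicates also reaching that level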;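 note: 0% = neutral control wells and 100% = IKK inhibitor VII at 50 µM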
* marks the source's active call; other numbers are inactive results; ! = repeats disagree; [ ] = another dose, or the depositor's remark. The sample as a whole holds a higher share of hits than the screen did.

SMILES	BL2 CD40 inh
N#C[C@@H]1[C@H](c2ccc(C#CC3CCCCC3)cc2)[C@H](CO)N1C(=O)Nc1ccc(F)cc1	84.2*[25 µM]
CC(C)Sc1nc2ccccc2c(=O)[nH]1	6.0
Cc1cc(C)c2nc(C(F)(F)F)c(C#N)c(N)c2c1	20.2
CC(NCCc1ccc(O)cc1)C(O)c1ccc(O)cc1 (stereo not drawn)	-0.6
COC(=O)c1nccnc1N	3.4
CCOC(=O)C1=C(C)Nc2ccccc2N/C1=N\S(=O)(=O)c1cc(C(=O)O)ccc1Cl	5.5
N#Cc1ccsc1NC(=O)C1CCN(S(=O)(=O)c2cccs2)CC1	0.6
COc1ccc(C(=O)/C=C/C(=O)N(CC(=O)NC2CCCCC2)Cc2ccc(F)cc2)c(O)c1	37.6*
Cc1ccc(Cn2nnnc2CN2CCC(NC(=O)C(C)(C)C)CC2)cc1	5.5
Cc1cc(C)c2c(N)c(C(=O)NC3CC3)sc2n1	-5.4
C[C@H](CO)N1C[C@H](C)[C@@H](CN(C)C(=O)NC2CCCCC2)OCc2cn(nn2)CCCC1=O	1.9[25 µM]
CC(=O)Nc1ccc(NC2CCCCC2NS(=O)(=O)c2ccccc2)cc1 (stereo not drawn)	3.6
CN(CC(=O)Nc1ccccc1Cl)C(=O)COC(=O)c1ccc(S(=O)(=O)C(F)F)cc1	7.2
C[C@@H]1CCCCO[C@@H](CN(C)CC2CCCCC2)[C@H](C)CN([C@@H](C)CO)C(=O)c2cc(NC(=O)Nc3ccc(C(F)(F)F)cc3)ccc2O1	17.7
COc1cccc(C#Cc2ccc([C@H]3[C@@H](C#N)N(C(=O)C4CC4)[C@@H]3CO)cc2)c1	16.8
COCC#Cc1ccc([C@@H]2[C@H](CO)N3C(=O)CN(C(=O)C4CCCCC4)C[C@@H]23)cc1	-24.3[25 µM]
COCC#Cc1ccc([C@H]2[C@H](CO)N3C(=O)CN(C(=O)C4CCCCC4)C[C@@H]23)cc1	1.2[25 µM]
COc1ccccc1CNC(=O)C[C@@H]1CC[C@@H]2[C@H](COC[C@@H](O)CN2Cc2ccc3c(c2)OCO3)O1	4.7[25 µM]
O=C(c1ccc(-c2ccc(Cl)cc2)o1)N1CCN(c2ccc([N+](=O)[O-])cc2Cl)CC1	48.6*
COc1ccc(-c2ccc([C@H]3[C@@H](C#N)N(C(=O)c4cccc(F)c4)[C@H]3CO)cc2)cc1	57.4*[25 µM]
O=C(C1CCCCC1)N1CC2(C1)[C@H](c1ccccc1)[C@H](CO)N2C(=O)c1cccnc1	-6.8[25 µM]
COC(=O)CCS(=O)(=O)c1nc(-c2ccccc2)cc(C(F)(F)F)n1	95.3*
CCS(=O)(=O)Nc1ccc2c(c1)C(=O)N(C)[C@H]1CC[C@@H](CC(=O)NCc3ccccc3F)O[C@H]1CO2	-3.9[25 µM]
CCCNC(=O)N1CC2(C1)[C@H](c1ccccc1)[C@H](CO)N2C(=O)c1cccnc1	-12.3[25 µM]
CN(C[C@H]1N[C@@H](CO)[C@H]1c1ccc(-c2cccc(F)c2)cc1)C(=O)CC1CC1	13.0[25 µM]
SMILES	BL2 CD40 inh
Nc1nc(=S)c2ncn(C3OC(CO)CC3O)c2[nH]1 (stereo not drawn)	-7.0
COc1cc(OC)c(C(=O)OCC(=O)Nc2c(C)n(C)n(-c3ccccc3)c2=O)cc1OC	9.8
COc1ccc(-c2ccc3c(c2)[C@@H]2[C@@H](CCN2C(=O)C2CC2)[C@@H](CO)N3C)cc1	-18.1
O=S(=O)(Nc1cccc2cccnc12)c1ccc(S(=O)(=O)N2CCCC2)cc1	76.0*
CCCC#Cc1ccc([C@@H]2[C@@H](CO)N3C(=O)CN(C(=O)c4cccnc4)C[C@@H]23)cc1	-19.9[25 µM]
CCN=C1SC(C(=O)Nc2ccccc2)CC(=O)N1CC (stereo not drawn)	-7.2
Cc1noc(C)c1NC(=O)N(C)C[C@@H]1OCCCC[C@@H](C)Oc2ccc(NC(=O)Nc3ccc(C(F)(F)F)cc3)cc2C(=O)N([C@H](C)CO)C[C@@H]1C	-9.5[25 µM]
O=C(c1ccccn1)N1CC[C@@H]2[C@H](CO)Nc3ccc(-c4ccc(F)cc4)cc3[C@@H]21	-48.8[25 µM]
COc1ccc(S(=O)(=O)Nc2ccc3c(c2)C(=O)N([C@@H](C)CO)C[C@H](C)[C@@H](CN(C)Cc2ccc(C(F)(F)F)cc2)OCCCC[C@H](C)O3)cc1	14.9[25 µM]
COc1ccc(NC(=O)N[C@H]2CC[C@H](CCn3cc(-c4ccc(F)cc4)nn3)O[C@H]2CO)cc1	2.1
NCCOc1ccc(C23CC4CC(CC(C4)C2)C3)cc1	103.7*
CC[C@H]1C/C=C\C[C@H](C(C)C)NC(=O)CCC(=O)N1	-16.7[25 µM]
N#C[C@H]1[C@H](c2ccccc2)[C@@H](CO)N1C(=O)Cc1ccccn1	1.2
C[C@H](CO)N1C[C@H](C)[C@@H](CN(C)C(=O)Nc2cccc(C(F)(F)F)c2)OCc2ccccc2-c2c(n(C)c3ccccc23)C1=O	46.2[25 µM]
O=S1c2ccccc2Sc2ccccc21	4.8
COC(=O)C1CCN(C(=O)COC(=O)CNC(=O)c2ccc(Cl)cc2Cl)CC1	4.7
COc1ccccc1CN(C)C[C@@H]1OCc2ccccc2-c2ccccc2C(=O)N([C@@H](C)CO)C[C@@H]1C	-12.8[25 µM]
O=C(COC(=O)CN1C(=O)NC2(CCCC2)C1=O)Nc1c(Cl)cccc1C(F)(F)F	10.8
COCC(=O)N1[C@@H](C#N)[C@@H](c2ccc(-c3cccc(F)c3)cc2)[C@@H]1CO	-4.6[25 µM]
C[C@H](NC(=O)[C@H]1[C@H](CO)[C@H]2Cn3c(ccc(/C=C/c4ccccc4)c3=O)[C@@H]1N2)c1ccccc1	8.8[25 µM]
O=C(/C=C/c1cccc([N+](=O)[O-])c1)OCC(=O)c1ccccc1	-4.7
CCS(=O)(=O)N1Cc2cc(C(=O)N(C)C)nc(-c3cccc(-c4ccc(C#N)cc4)c3)c2[C@@H]1CCO	4.8[25 µM]
CN1C(=O)/C(=N\OC(=O)c2cccc3ccccc23)c2ccccc21	99.4*
CCCC(=O)Nc1nc2ccc(OC)cc2s1	-59.2
O=C(Nc1ccc(C(F)(F)F)cc1)N1[C@@H]2CNC[C@H]1C2c1ccc(/C=C/c2ccccc2)cc1 (stereo partly drawn)	32.4
SMILES	BL2 CD40 inh
CO[C@@H]1CC[C@H]2CCOc3ccc(C#N)cc3C(=O)N(C)C[C@H](c3ccccc3)CC(=O)N(C)C[C@H]1O2	0.4[25 µM]
Cc1ccc(C(=O)Nc2nc3ccccc3n2CCN2CCCC2)cc1	-61.6
O=S(=O)(c1ccccc1)N1[C@@H]2CNC[C@H]1C2c1ccc(-c2ccccc2)cc1 (stereo partly drawn)	-14.3
CC(=O)N(C)C[C@@H]1OCc2ccccc2-c2c(n(C)c3ccccc23)C(=O)N([C@@H](C)CO)C[C@@H]1C	-3.2
Cc1cccnc1NCc1ccc(O)c2ncccc12	58.7*
N#Cc1cc([N+](=O)[O-])ccc1NC(=O)CSc1n[nH]c(=O)[nH]c1=O	3.3
O=C1CC(=O)OC(c2ccc([N+](=O)[O-])cc2)O1	85.7*
CO[C@@H]1CN(C)C(=O)c2cc(NC(=O)C3CCOCC3)ccc2OC[C@H](C)N(CC2CC2)C[C@@H]1C	-6.5
O=C(COc1ccccc1)Nc1ccc(Cl)cn1	-57.0
N#Cc1cccc(-c2ccc([C@@H]3[C@H](CO)N4CCCCN(C(=O)Nc5cccc(F)c5)C[C@@H]34)cc2)c1	91.7*[25 µM]
COc1ccc(OCCOC(=O)c2cccs2)cc1	-17.4
CC(=O)c1cccc(NC(=O)NC2CC(=O)N(c3ccc4c(c3)OCCO4)C2)c1 (stereo not drawn)	5.7
COc1ccc(C(=O)Nc2ccc(N3CCOCC3)cc2)cc1S(=O)(=O)N1CCOCC1	16.8*
Cc1nc(N2CCN(C(=O)c3ccco3)CC2)c(C#N)c2c1CCCC2	-7.3
